# Screening results from PubChem.
# MEKK2mut PB1 HTS: MEK5 binding signal on mutant MEKK2 PB1, primary screen, biochemical, multiplex bead flow cytometry, Alexa488-MEK5 | Alexa488-MEK5 binding to MEKK2 mutant | percent response, % at 10 µM | 0.35% of 290,000 active | AID 1530, 2009; in the data active = percent response above about 24%, passing the limit was not always enough
# VLA-4 inh: inhibition in human VLA-4 binding assay, primary screen, VLA-4 allosteric modulator project, MLPCN library, flow cytometry, VLA-4 expressing cells | ligand binding flow cytometry | inhibition, % (about 7 µM as worked out from the volumes in the protocol) | 0.2% of 330,000 active | AID 2557, 2010; in the data active = inhibition above about 50%
# Target sequence (P13612 whole entry, looked up): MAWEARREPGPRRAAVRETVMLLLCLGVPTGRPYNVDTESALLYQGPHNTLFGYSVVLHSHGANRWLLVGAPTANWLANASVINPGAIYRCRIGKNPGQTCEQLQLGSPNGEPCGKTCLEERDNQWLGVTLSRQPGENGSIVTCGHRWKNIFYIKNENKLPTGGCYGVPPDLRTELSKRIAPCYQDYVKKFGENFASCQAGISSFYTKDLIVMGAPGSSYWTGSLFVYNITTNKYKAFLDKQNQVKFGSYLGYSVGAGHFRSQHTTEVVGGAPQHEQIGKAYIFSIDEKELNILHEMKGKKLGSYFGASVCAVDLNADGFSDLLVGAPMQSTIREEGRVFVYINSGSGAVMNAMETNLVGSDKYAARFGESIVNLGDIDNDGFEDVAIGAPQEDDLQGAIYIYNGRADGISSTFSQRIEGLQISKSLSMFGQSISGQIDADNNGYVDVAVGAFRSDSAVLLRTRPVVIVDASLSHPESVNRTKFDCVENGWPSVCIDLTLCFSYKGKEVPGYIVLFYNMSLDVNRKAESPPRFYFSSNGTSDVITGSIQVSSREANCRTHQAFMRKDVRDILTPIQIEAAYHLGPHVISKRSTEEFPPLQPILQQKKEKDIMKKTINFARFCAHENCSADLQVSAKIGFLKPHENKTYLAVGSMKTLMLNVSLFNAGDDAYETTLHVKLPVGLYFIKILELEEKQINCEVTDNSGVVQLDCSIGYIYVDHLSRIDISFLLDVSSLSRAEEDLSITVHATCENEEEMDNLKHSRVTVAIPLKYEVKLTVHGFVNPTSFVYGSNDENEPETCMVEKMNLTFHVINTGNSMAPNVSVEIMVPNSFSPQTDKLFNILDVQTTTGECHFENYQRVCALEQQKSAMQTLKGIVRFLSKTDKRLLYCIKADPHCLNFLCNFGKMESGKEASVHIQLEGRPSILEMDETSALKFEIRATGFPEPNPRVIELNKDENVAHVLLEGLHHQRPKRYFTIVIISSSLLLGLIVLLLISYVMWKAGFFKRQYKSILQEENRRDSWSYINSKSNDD
# MEKK3 PB1 HTS: modulators of MEKK3-MEK5 PB1 binding, primary screen, biochemical, wildtype MEKK3, multiplex bead flow cytometry, Alexa488-MEK5; Mitogen-activated protein kinase kinase kinase 3 (Homo sapiens), Q99759; bead-based flow cytometry, Alexa488-MEK5 binding to MEKK3; actives lie on both sides; 0 = blocked by unlabeled MEK5, 100 = vehicle; binding response (% of control), % at 10 µM; 1.4% of 290,000 active; AID 1529, 2009;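 active = binding response more than 3 SD above or below the average of its plate-row segment, actives on both sides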;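 also: Alexa488 bead fluorescence after subtracting the streptavidin-only scavenger bead signal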
# MEKK2 WT-MEK5: modulators of MEK5 binding to wildtype MEKK2, primary screen, biochemical, multiplex bead flow cytometry, Alexa488-MEK5. Mitogen-activated protein kinase kinase kinase 2 (Homo sapiens), Q9Y2U5. Alexa488-MEK5 binding to MEKK2 WT; actives lie on both sides. binding response (% of control), % at 10 µM. 1.1% of 290,000 active. AID 1531, 2009; in the data active = binding response below about 67% or above about 130%
# MEKK2wt confirm: modulators of MEK5 binding to wildtype MEKK2, confirmation, biochemical, single concentration, multiplex bead flow cytometry; shares compounds with MEKK3 PB1 HTS; Alexa488-MEK5 binding to MEKK2 WT; actives lie on both sides; binding response (% of control), % at 10 µM; 2.4% of 5,900 active; AID 1892, 2009; in the data active = binding response below about 16% or above about 210%; inactive = in between
# MEKK2mut-MEK5: mutant MEKK2 PB1-MEK5 binding signal retest – biochemical, single concentration, multiplex bead flow cytometry, confirmation | 2% of 5,900 active | Alexa488-MEK5 binding to MEKK2 mutant | percent response, % at 10 µM | shares compounds with MEKK3 PB1 HTS; in the data active = percent response mostly above about 71%, no sharp cut-off; inactive = mostly below about 38%;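 also: higher means compound restores mutant binding toward wildtype level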
# MEKK3-MEK5 inh: MEKK3 wild-type PB1 binding to MEK5, inhibitors, confirmation, biochemical, bead multiplex flow cytometry, single concentration, wildtype | shares compounds with MEKK3 PB1 HTS | 1.8% of 5,900 active | Alexa488-MEK5 binding to MEKK3; stronger effect = lower value | binding response (% of control), % at 10 µM | AID 1894, 2009;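 active = binding response below 72% of control, or above a set upper limit, though filed actives all read lower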;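 also: 100% = DMSO only wells and 0% = binding blocked by excess unlabeled MEK5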
# Numbers without * were called inactive; i = inactive; . = no result shown; [ ] = dose if it differs, or a comment. Only some compounds are listed: those with a hit (about 2.2% of all), similar ones and a draw of the others.
SMILES,MEKK2mut PB1 HTS,VLA-4 inh,MEKK3 PB1 HTS,MEKK2 WT-MEK5,MEKK2wt confirm,MEKK2mut-MEK5,MEKK3-MEK5 inh
CCOc1ccccc1NC(C)C(=O)NC(=O)NC1CCCCC1 (centres undefined),.,0,.,.,.,.,.
O=S(=O)(NC(=S)NC1CCCCC1)c1cccs1,1,1,98,99,.,.,.
Cc1ncc([N+](=O)[O-])n1Cc1ccc(F)cc1,-3,2,70*[inhibitor],91,98,-6,98
O=C(CNS(=O)(=O)c1c(F)cc(F)cc1Br)OCC(=O)N1CCCC1=O,.,2,.,.,.,.,.
O=S(=O)(c1ccc(F)c(F)c1F)N1CCN(C(=S)NCc2ccccc2)CC1,-3,-4,101,95,.,.,.
CCN(CC)S(=O)(=O)c1ccc(OCC(=O)NCc2ccco2)cc1,-15,-4,90,90,.,.,.
Cc1cc(-c2cc(N)n(-c3ccccc3)n2)c(C)n1C1CCCC1,-34,-12,89,-5.0*[inhibitor],99,4,102
COc1ccc(CNC(=O)CNC(=O)CNS(=O)(=O)c2ccc(C)c(C)c2)cc1,3,-3,108,112,.,.,.
O=C(O)/C=C/C(=O)Nc1ccc(Oc2ccc(NC(=O)/C=C/C(=O)O)cc2)cc1,1,4,150*,106,87,-9,87
CCN(CC)CCN(C(=O)c1ccc(S(=O)(=O)N2CCCC2)cc1)c1nc2cc(C)cc(C)c2s1,21,-4,105,142*,135,12,101
Nc1nc(NCC2CCCO2)nc(Nc2ccc(F)cc2)c1[N+](=O)[O-] (centres undefined),2,6,199*,117,105,1,103
COc1ccc(CCN2C(=O)C(Oc3ccccc3)C2c2ccc3c(c2)OCO3)cc1 (centres undefined),1,5,150*,108,107,-3,102
CCc1nc(SCC(=O)NNC(=O)C(C)C)c2ccccc2n1,2,-12,106,107,.,.,.
CCOC(=O)C(NC(=O)c1ccccc1)(OCc1ccccc1)C(F)(F)F (centres undefined),4,3,159*,106,104,-1,108
CCOC(=O)c1c(C)[nH]c(O)c1C=Nc1ccc(C(F)(F)F)cc1,6,-1,132*,119,98,-1,100
N#C/C(=C/c1ccc(N2CCCCCC2)o1)c1ccc(Cl)cc1,98*,i,82,65,82,-2,86
Cc1ccsc1/C=N/N1CCN(C2c3ccccc3-c3ccccc32)CC1,-8,6,82*[inhibitor],91,104,-3,102
CC(NC(=O)c1cc(COc2c(F)cccc2F)on1)c1cnn(-c2ccccc2)c1 (centres undefined),-1,-5,99,97,.,.,.
O=C(COC(=O)CCC(=O)c1ccc(F)cc1)NCc1ccco1,-8,19,74*[inhibitor],87,102,-5,101
COc1cccc(CNC(=O)c2ccc(Cl)c(NC3=NC4CS(=O)(=O)CC4S3)c2)c1 (centres undefined),1,1,104,106,.,.,.
CC(C)S(=O)(=O)c1csc(C(=O)Nc2ccc(F)cc2)c1N,-28,7,90,98,.,.,.
COCCNC(=O)CN1CCN(S(=O)(=O)c2ccc3c(c2)CCCC3)CC1,.,-4,.,.,.,.,.
O=C(NCc1ccccc1)C(=O)NCC1OCCN1C(=O)c1ccc(Cl)cc1 (centres undefined),-2,6,100,98,.,.,.
CCN(CC(=O)NC)S(=O)(=O)c1ccc(Br)cc1,24*,1,109,112,101,-4,98
CCOC(=O)c1nnn2c1nc(SCC(C)=O)c1ccccc12,32,0,132*,138*,99,-4,100
SMILES,MEKK2mut PB1 HTS,VLA-4 inh,MEKK3 PB1 HTS,MEKK2 WT-MEK5,MEKK2wt confirm,MEKK2mut-MEK5,MEKK3-MEK5 inh
Cn1ncc(Cl)c1C(=O)Nc1ccc(CN2CCCCC2)cc1,8,8,101,110,.,.,.
CCC(=O)Nc1ccc(OCc2nnc3c4ccccc4c(C)nn23)cc1,-10,-3,96,91,.,.,.
CC(C)CCN1CCN(Cc2coc3ccccc3c2=O)CC1CCO (centres undefined),4,-17,105,107,.,.,.
O=C(CN1CCC(C(=O)c2ccc(F)cc2)CC1)Nc1ccc(F)cc1,2,2,46*[inhibitor],66,99,-4,101
COc1ccc(S(=O)(=O)N2CCCC(C(=O)N3CCCC3)C2)cc1OC (centres undefined),.,-1,.,.,.,.,.
COC(=O)C1C(=O)C2=C(CC1C)Nc1ccccc1NC2c1ccc(C)s1 (centres undefined),-7,17,92,91,.,.,.
O=S(=O)(N/N=C\c1cn(-c2ccccc2)nc1-c1ccccc1)c1ccccc1,11,20,126*,119,103,-1,108
COc1ccc2c(c1)C(=O)/C(=C/C=C/c1ccccc1)CC2,-1,36,90,71*[inhibitor],86,-7,99
N#Cc1ccc2ccn(CC(=O)NCc3ccco3)c2c1,13,1,114,139*,102,-4,99
CCOC(=O)C1CCN(CC(O)COc2ccc(C(C)(C)C)cc2)CC1 (centres undefined),1,2,98,104,.,.,.
CC1S/C(=C(\C#N)C(=O)NCc2ccco2)N(Cc2ccco2)C1=O (centres undefined),-34,20,49*[inhibitor],38*[inhibitor],100,1,101
COc1ccc2c(c1)CC/C(=C\C=C\c1ccccc1OC)C2=O,-3,-12,78,61,.,.,.
COc1ccc(-c2csc(N(CCCN(C)C)C(=O)c3ccc(C(C)(C)C)cc3)n2)cc1,26*,2,110,162*,172,38,108
C#CCOCCOCCOCCNc1nc(N2CCN(C(=O)[C@H]([C@@H](C)CC)n3cc(CCCN=C(N)N)nn3)CC2)nc(N2CCN(C(=O)[C@H]([C@@H](C)CC)n3cc(CCCN=C(N)N)nn3)CC2)n1,18,.,110,164*,175,40,102
COc1ccccc1C(=O)NCCSCc1c(F)cccc1Cl,2,2,103,103,.,.,.
CSc1nnc(-c2nnc(SC)n2-c2ccccc2)n1-c1ccccc1,-33,-14,22*[inhibitor],35*[inhibitor],96,0,101
